# KB-3-1 cytotox = KB-3-1 parental cell cytotoxicity; hit rate 1.4% among 400,000; AID 1347075; Potency, µM (series often up to 46.1 µM), usual class: cytotoxic; KB-3-1 viability, CellTiter-Glo ATP luminescence, 72 h; also: % is scaled to controls: 0 for no effect and ±100 for the full control effect; nearly all actives have a fitted effect of over 60% in size
#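 Using CellTiter-Glo luminescence, growth of non-resistant KB-3-1 adenocarcinoma cells is assessed 72 h after pin-tool compound addition at 37 °C. Normalized responses across the concentration series yield fitted curves.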
# KB-V1 cytotox = KB-V1 MDR subline cytotoxicity; KB-V1 MDR cells viability, CellTiter-Glo, 72 h; Potency, µM (doses to about 46.1 µM), usual class: cytotoxic; hit rate 3.4% among 400,000; also: % is scaled to controls: 0 for no effect and ±100 for the full control effect; nearly all actives have a fitted effect of over 60% in size
#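 Cytotoxicity toward P-gp-expressing KB-V1 cells was determined as loss of CellTiter-Glo luminescence after 72 h at 37 degrees C. Compounds were tested in quantitative HTS format across a concentration range, with curves fitted to normalized data.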
# HT1080-NT tox = kills 2HG-producing HT-1080-NT fibrosarcoma cells | HT-1080-NT fibrosarcoma viability, CellTiter-Glo ATP luminescence, 48 h | Potency, µM (doses to about 46.1 µM), for the others: at the top dose activity, negative = less viability, most hits filed as cytotoxic | hit rate 1.6% among 360,000;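 also: NT is the 2HG producing partner of a matched IDH1 knockdown line; 0% = DMSO-treated cells and -100% = media-only wells without cells; nearly all actives have a fitted effect of over 55% in size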
#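 HT-1080-NT fibrosarcoma cells (2HG-overproducing), 750 cells/well in RPMI with 5% FBS, dosed after 2 h and incubated 48 h at 37C. CellTiter-Glo luminescence normalized to DMSO and no-cell wells; concentration-response curves fitted and classed.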
# MCF10A rereplic = inducers of DNA re-replication in MCF 10A breast cells; MCF 10A DNA re-replication, Hoechst nuclear intensity, 48 h; Potency, µM (top dose mostly 46.1 µM), for inactives: at the top dose activity, positive = re-replication, most hits filed as activators; hit rate 2.9% among 350,000; AID 624296; also: % of control where 0% means no effect; nearly all actives have a fitted effect of over 50% in size
# HT1080 IDH1KD tx = toxicity to HT-1080 IDH1 knockdown cells (counter line) | HT-1080 IDH1 knockdown viability, ATP luminescence, 48 h | Potency, µM (highest dose often 46.1 µM), for inactives: top-dose activity, negative = toxicity, usual class: cytotoxic | hit rate 2% among 360,000;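 also: 0% = DMSO wells and -100% = cell-free medium wells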
#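 After a 2 h attachment period, IDH1KD HT-1080 cells took pin-transferred compound for 48 h at 37 °C; ATP-based luminescence after 10 min room-temperature reagent incubation reported viability.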
# SW480 rereplic = DNA re-replication induction in SW480 cells. hit rate 1.8% among 340,000. AID 624297. SW480 DNA re-replication, Hoechst DNA content imaging, 48 h. Potency, µM (top dose mostly 46.1 µM), inactives show top-dose re-replication activation, hits mostly activators; also: % of control where 0% means no effect; nearly all actives have a fitted effect of over 55% in size
#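 250 cells/well; 23 nL cpd via pin tool; 48 hr, 37 C, 5% CO2; Hoechst 40 min; imager read of total nuclear intensity, ex 405/em 500-530 nm.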
# * hit, by the source's call; i = inactive; ? = inconclusive; nt = no result given; ! = a repeat was not active; [ ] = another dose, or the depositor's remark. Only some compounds are listed: those with a hit (about 8% of all), similar ones and a draw of the others. Calls follow the shape of the dose curve; as a rule, active = well fitted curve in the direction sought with a large enough effect; inconclusive = small, poorly fitted or top-dose-only effect, or another doubt; inactive = no such curve, though single readings can be large; an effect the other way counts as inactive or inconclusive. Potency is read from the fitted curve at half-maximal effect.
SMILES,KB-3-1 cytotox,KB-V1 cytotox,HT1080-NT tox,MCF10A rereplic,HT1080 IDH1KD tx,SW480 rereplic
Cc1cc(C)cc(Nc2nc3ccccc3c(=O)[nH]2)c1,i,?,14%,?,-10%,?
O=C(O/N=C\c1ccc(N2CCCCC2)c([N+](=O)[O-])c1)c1ccc(Cl)cc1Cl,i,?,0%,-6%,14%,?
Nc1nc2n[nH]nc2c(=O)[nH]1,1.5µM*!,?,?,?,0.12µM*,?
O=C(O)CC(NS(=O)(=O)c1ccc(Br)s1)c1ccccc1 (centres undefined),i,?,nt,nt,nt,nt
CCCN(CCC)CCCNC(=O)c1cc2c(=O)n(C)c3ccccc3c2s1,i,i,nt,nt,nt,nt
CS(=O)(=O)N1CCc2cc(C(=O)NCc3ccccc3)ccc21,i,?,nt,nt,nt,nt
Cc1ccc(NNC(=O)CCc2ccccc2)c(C)c1,i,i,?,0%,26µM*,-7%
Cc1ccc2nc3c(cc(C(N)=S)c(=N)n3CCCOC(C)C)c(=O)n2c1,?,?,?,?,11µM*,-2%
CN1C(=O)Nc2cccc3cccc1c23,1µM*,0.46µM*,-17%,8%,-8%,-10%
O=CN(Cc1ccccc1)c1cc([N+](=O)[O-])ccc1OCc1ccccc1,i,5.8µM*,3%,26%,10%,-3%
CCOC(=O)/C=C/C(=O)Nc1ccc(S(=O)(=O)Nc2c(C)cc(C)cc2C)cc1,?,i,?,16µM*,-25%,?
COc1ccccc1CCN1COc2c(cc3c(C)c(C)c(=O)oc3c2C)C1,i,i,nt,nt,nt,nt
O=C(/C=C/c1ccccc1)c1ccccc1,i,?,16µM*,?,21µM*,?
Cc1cc(Cl)ccc1NC(=S)NCc1cccs1,i,?,18µM*,29%,?,1%[9.22 µM]
COc1cc(Cn2c(=O)sc3ccccc32)ccc1OCCC(C)C,i,i,nt,nt,nt,nt
O=c1cc(-c2ccccc2Cl)oc2ccc([N+](=O)[O-])c(O)c12,i,i,2%,0.37µM*,-4%,19%
CCOC(=O)N1CCN(C(=O)c2ccc3c(c2)NC(=O)/C(=C\c2ccc(OC)c(OC)c2)S3)CC1,?,i,14%,-7%,7%,-17%
COc1cccc(CNC(=O)COCc2cc(-c3ccc4c(c3)OCO4)on2)c1,i,i,nt,nt,nt,nt
CCCCn1c(O)c(N=NC(=O)c2ccco2)c2ccccc21,i,16µM*,-11%,?,-8%,3%
Cc1ccc2nc(-c3ccc(C#N)cc3)c(Cc3cccc(Cl)c3)n2c1,i,i,?,nt,26µM*,nt
CN(C)c1ccc(CN(C(=O)COc2ccc(Br)cc2)C2CCS(=O)(=O)C2)cc1 (centres undefined),i,8.2µM*,-5%,8%,-22%,-1%
CCCN(CCC)C(=O)c1ccccc1C(=O)N(CCC)CCC,i,8.2µM*,-3%,-1%,0%,-5%
CCN(CC)CCN(C(=O)/C=C/c1cccs1)c1nc2ccc(F)cc2s1,i,i,-21%,17%,-10%,-8%
C=CCn1c(CNc2ccccc2)nnc1SCC(=O)N/N=C/c1ccc(O)cc1O,i,i,?,16µM*,?,5%
